The nature of test [1]: ACEA_ER_80hr: ACEA Biosciences xCELLigence Real-Time Cell Analysis on Estrogen Receptor Agonism for Proliferation (AID 2282667; active means hit-call score of the fitted dose curve at least 0.9, where 1 is the maximum). The conditions noted are these: T47D proliferation, impedance (xCELLigence), 80 h. Summed up:
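Real-time impedance growth kinetics of human T-47D breast cells read 80 h after dosing, gain-of-signal fitted relative to DMSO. Compounds: 1:4 serial series, top final concentration 100 uM, n = 2.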

Test [2] can be described thus: ATG_CRE_CIS: Attagene CIS-FACTORIAL HepG2 Assay for human cAMP Responsive Element (CRE) binding protein 3 (AID 2282926). The conditions noted are these: HepG2 CRE cis-reporter, Attagene multiplexed mRNA; actives raise or lower the signal. In short, it runs like this:
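Multiplexed transcription-unit reporters transfected into HepG2; 24 h dosing; RT-PCR/capillary electrophoresis fluorescence read-out; bidirectional fit vs DMSO.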

For test [3], the target named is CCAAT/enhancer-binding protein beta (Homo sapiens) (UniProt P17676). Nature of the test: ATG_C_EBP_CIS: Attagene CIS-FACTORIAL HepG2 Assay for human CCAAT/Enhancer Binding Protein (C/EBP) beta (AID 2282927). The settings on record: HepG2 Attagene cis-factorial transcription factor reporter; actives raise or lower the signal. In short, it runs like this:
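Endogenous transcription factor activity in human liver HepG2 cells is inferred from induction of a CEBPB-linked reporter mRNA. Exposure lasts 24 h; activity is fitted in both directions relative to DMSO.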

Results filed as inconclusive are left out. Activity calls are given as the source filed them. How the source made its calls, unless noted: active means hit-call score of the fitted dose curve at least 0.9, where 1 is the maximum; inactive means score below 0.9.

Sequence of CCAAT/enhancer-binding protein beta (Homo sapiens) (P17676 whole entry, looked up): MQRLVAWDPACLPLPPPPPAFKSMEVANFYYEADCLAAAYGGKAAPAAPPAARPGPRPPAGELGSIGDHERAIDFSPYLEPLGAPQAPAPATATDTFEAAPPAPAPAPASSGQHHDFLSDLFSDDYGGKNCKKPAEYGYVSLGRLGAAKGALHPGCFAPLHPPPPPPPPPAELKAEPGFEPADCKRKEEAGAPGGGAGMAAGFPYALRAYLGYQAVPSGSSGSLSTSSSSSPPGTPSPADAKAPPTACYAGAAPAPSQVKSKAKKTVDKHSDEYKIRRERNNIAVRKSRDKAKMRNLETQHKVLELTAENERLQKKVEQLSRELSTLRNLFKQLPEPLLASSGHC

In the case of `CCC[CH2][Sn]([Cl])([Cl])[Cl]`, the compound was classed as inactive in test [1], in test [2] and in test [3].
Take `CCC(C)c1cccc(C(C)CC)c1O` (stereo not drawn): the result in test [1], in test [2] and in test [3] was inactive.
On to `CCN(CC)C(=O)Cl`, for which the call in test [1], in test [2] and in test [3] was inactive.
For `O=C(O)Cc1ccccc1`, the result in test [1], in test [2] and in test [3] was inactive.
In the case of `[O-][Cl+2]([O-])O`, the compound was called inactive in test [1], in test [2] and in test [3].
On to `C1CCC(NC2CCCCC2)CC1`, for which the compound was classed as inactive in test [1], in test [2] and in test [3].
Consider `CCCCCCCCSC(=O)Oc1cc(Cl)nnc1-c1ccccc1`, for which the AC50 in test [1] was 50000 nM (active). Further, the call in test [2] and in test [3] was inactive.
With `O=Cc1cccc(Oc2ccccc2)c1`, the call in test [1], in test [2] and in test [3] was inactive.
With `COc1ccc(OC)c(C=O)c1`, the compound was classed as inactive in test [1], in test [2] and in test [3].
Turning to `COP(=O)(OC)O/C(=C\Cl)c1cc(Cl)c(Cl)cc1Cl`, the result in test [1], in test [2] and in test [3] was inactive.
Consider `COP(=S)(OC)Oc1c(Cl)cc(C)cc1Cl`, for which the compound was called inactive in test [1], in test [2] and in test [3].
As to `COc1cc2c(cc1OC)[C@@]13CCN4CC5=CCO[C@H]6CC(=O)N2[C@H]1[C@H]6[C@H]5C[C@H]43`, the call in test [1], in test [2] and in test [3] was inactive.
Consider `CC1(C)CCC(Cc2ccc(Cl)cc2)C1(O)Cn1cncn1` (stereo not drawn), for which the result in test [1], in test [2] and in test [3] was inactive.
Turning to `COC[C@H](C)N(C(=O)CCl)c1c(C)csc1C`, the compound was classed as inactive in test [1], in test [2] and in test [3].
`CCc1ccccc1C`: the AC50 in test [1] was 87.9 nM (active). Further, the call in test [2] and in test [3] was inactive.
Take `O=[N+]([O-])c1ccc2c3c(cccc13)CC2`: the compound was called inactive in test [1], in test [2] and in test [3].
Turning to `CCOC(=O)CP(=O)(OCC)OCC`, the result in test [1], in test [2] and in test [3] was inactive.
Regarding `CC(C#N)CCC#N` (stereo not drawn), the result in test [1], in test [2] and in test [3] was inactive.
For `Nc1ccc(-c2ccc(N)c(Cl)c2)cc1Cl`, the call in test [1], in test [2] and in test [3] was inactive.
For the compound `CCCCOCCOC(C)=O`, the compound was classed as inactive in test [1], in test [2] and in test [3].
As for `O=[N+]([O-])c1c(Cl)c(Cl)cc(Cl)c1Cl`, the call in test [1], in test [2] and in test [3] was inactive.
On to `C[C@]12CC[C@H](O)CC1=CC[C@@H]1[C@@H]2CC[C@]2(C)C(=O)CC[C@@H]12`, for which the AC50 in test [1] is 983 nM (active). Moreover, the call in test [2] and in test [3] was inactive.
As for `CC(C)OC(=O)Nc1ccccc1`, the result in test [1], in test [2] and in test [3] was inactive.
As for `CCOP(OCC)OCC`, the outcome in test [1], in test [2] and in test [3] was inactive.
`CCOP(=S)(OCC)Oc1ccc(S(C)=O)cc1` (stereo not drawn): the compound was called inactive in test [1], in test [2] and in test [3].
For the compound `CC(=O)OC(c1ccccc1)C(Cl)(Cl)Cl` (stereo not drawn), the compound was classed as inactive in test [1], in test [2] and in test [3].

Values taken from PubChem BioAssay (EPA / NIEHS).
